Most compounds without a hit are left out; they make up all but 0.84% or so of the library.
PPARg SRC-3 ag = PPARgamma-driven SRC-3 recruitment agonism | biochemical PPARgamma/SRC-3 coactivator recruitment assay | activation, % at 8 µM | 0.26% of 200,000 active | AID 731; in the data active means activation above about 23%
Target sequence (P37231 whole entry, looked up): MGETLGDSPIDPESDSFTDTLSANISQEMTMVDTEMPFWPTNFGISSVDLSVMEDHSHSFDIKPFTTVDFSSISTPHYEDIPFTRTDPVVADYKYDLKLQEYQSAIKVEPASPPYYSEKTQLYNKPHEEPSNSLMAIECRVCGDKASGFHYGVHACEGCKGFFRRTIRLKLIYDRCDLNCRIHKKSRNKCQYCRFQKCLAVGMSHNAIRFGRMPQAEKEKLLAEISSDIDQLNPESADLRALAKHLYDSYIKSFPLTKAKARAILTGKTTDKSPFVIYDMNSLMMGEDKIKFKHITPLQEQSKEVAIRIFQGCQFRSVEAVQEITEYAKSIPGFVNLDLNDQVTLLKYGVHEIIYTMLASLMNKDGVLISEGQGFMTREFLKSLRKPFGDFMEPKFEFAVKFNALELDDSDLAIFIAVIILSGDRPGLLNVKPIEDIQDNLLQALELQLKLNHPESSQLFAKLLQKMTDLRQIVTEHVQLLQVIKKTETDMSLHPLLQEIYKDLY
PPARg SRC2 recr = promotes SRC-2 coactivator recruitment by human PPARgamma | activation, % at 8 µM | 0.34% of 200,000 active | AID 1032 | PPARgamma LBD-SRC-2 recruitment, biochemical; in the data active means activation above about 22%
TR-FRET SRC-2 ct = counter-screen for PPARgamma SRC-2 recruitment agonists: TR-FRET artefact; stronger effect = higher value; 0.4% of 200,000 active; TR-FRET ratio at 8 µM; AID 1049
SRC1 TRFRET art = counter-screen for PPARgamma SRC-1 recruitment agonists: TR-FRET artefact. TR-FRET ratio at 8 µM. TR-FRET detection artefact counter-screen, emission ratio; stronger effect = higher value. 0.34% of 99,000 active; in the data active means TR-FRET ratio above about 2300
PPARg SRC-1 ag = agonists of human PPARgamma SRC-1 coactivator recruitment | P37231 | PPARgamma-SRC-1 coactivator recruitment biochemical assay | activation, % at 8 µM | 0.41% of 200,000 active | AID 631; in the data active means activation above about 19%
SRC3 TRFRET art = counter-screen for PPARgamma SRC-3 recruitment agonists: TR-FRET artefact; PPARgamma/SRC-3 format; stronger effect = higher value; TR-FRET ratio at 8 µM; 0.39% of 99,000 active; AID 1048
Hits are given with their value; 0 = inactive; - = no result shown. Unless noted, no stated cut-off is given here; in the data, active means TR-FRET ratio above about 2000; inactive means the rest.

SMILES	PPARg SRC-3 ag	PPARg SRC2 recr	TR-FRET SRC-2 ct	SRC1 TRFRET art	PPARg SRC-1 ag	SRC3 TRFRET art
CCN(CC)S(=O)(=O)c1ccc(N2CCOCC2)c(NC(=O)c2c3c(nc4ccccc24)CCC3)c1	0	0	0	0	0	0
Cc1ccc2nc(SCC(=O)NCc3cccs3)c(C#N)cc2c1	0	0	0	-	42	-
CCN(CC)CCN(Cc1cc2cc3c(cc2[nH]c1=O)OCCO3)C(=O)NC1CCCCC1	0	0	0	-	19	-
Cc1ccc(-n2c(=S)[nH]c3sc4c(c3c2=O)CCC4)cc1	0	0	0	0	0	2074
CCO[C@@H]1OC(C(=O)N2CCN(Cc3ccccc3)CC2)=C[C@H](c2csc3ccccc23)[C@H]1CCCO	0	0	0	0	0	0
CC(C)(O)C#Cc1ccc(C(=O)N2CCN(c3ccc(Cl)cc3)CC2)cc1	0	0	0	0	0	0
Cn1c(C(=O)OCC(=O)NCc2ccco2)cc2sccc21	0	0	0	-	0	-
CCOc1cc(Cl)c(NC(C)=O)cc1OCC	0	0	0	0	0	0
Cc1ccc2nc3sc(C(=O)NCc4ccco4)c(N)c3cc2c1	0	0	0	-	0	-
Cc1ccnn1CCC(=O)N1CCCC(CCC(=O)N2CCN(c3ccccn3)CC2)C1 (centres undefined)	0	0	0	0	0	0
O=[N+]([O-])c1ccc2[nH]ncc2c1	0	0	0	0	0	0
COc1ccc2sc3c(=O)[nH]c4ccccc4c3c2c1	0	0	0	-	145	-
Cc1ccc(NC(=O)c2sc3ccccc3c2Cl)nc1	0	0	0	-	36	-
C=CCNC(=O)c1ccc(-c2nc(-c3ccc(Cl)cc3Cl)cs2)cc1	0	0	0	-	19	-
CC(C)N(C(=O)Cn1cc(SCC(=O)NCC2CCCO2)c2ccccc21)C(C)C (centres undefined)	0	0	0	0	0	0
COCCNC(=S)N(Cc1cc2cc(C)ccc2n2nnnc12)C1CCCC1	0	0	0	0	0	0
COc1ccc(OC)c(-c2csc(NC(=O)c3ccc4c(c3)OCO4)n2)c1	0	0	0	0	0	2559
COc1ccc(-c2cc(C(F)F)n3ncc(C(=O)N4CCCc5ccccc54)c3n2)cc1	26	0	0	0	0	0
CCOC(=O)c1c(NC(=S)Nc2ccc(Cl)cc2)sc(C)c1C	0	0	0	-	0	-
O=C(CSc1nnc(-c2ccc(F)cc2)c2ccccc12)Nc1ccccc1Cl	0	0	0	0	0	2763
CSc1nnc(C)c(=O)n1COC(=O)c1ccc(S(=O)(=O)N2CCCC2)cc1	0	0	0	0	0	0
CCOc1ccc(NC(=S)Nc2ccc3nsnc3c2)cc1	0	0	0	2443	0	0
COc1ccc(-c2[nH]c3ccccc3c2SCCNC(=O)c2ccccc2)cc1	0	24	0	0	0	2781
CNc1ncnc2sc(-c3ccccc3)cc12	0	0	0	0	0	0
O=C(NCc1cccc(F)c1)c1ccc(N2C(=O)Cn3c(cc4sccc43)C2=O)cc1	0	0	0	0	0	2155
SMILES	PPARg SRC-3 ag	PPARg SRC2 recr	TR-FRET SRC-2 ct	SRC1 TRFRET art	PPARg SRC-1 ag	SRC3 TRFRET art
CCOc1ccc(S(=O)(=O)c2c(C(=O)c3ccccc3)cnc3cc4c(cc23)OCCO4)cc1	0	0	0	0	0	2180
Cc1ccc(C(=O)NCCSc2ccccc2)cc1S(=O)(=O)Nc1ccccc1	0	0	0	-	0	-
Cc1cccc(Nc2nnc(SCC(=O)c3ccc(Br)s3)s2)c1C	0	0	0	0	0	2057
CCOC(=O)c1sc2nc(CC(=O)OC)nc(NCc3ccco3)c2c1C	0	0	0	-	0	-
CC(NC(=O)COC(=O)c1cn(-c2ccccc2)nc1-c1cccs1)c1ccccc1 (centres undefined)	0	0	2073	-	0	-
Cn1cccc1/C=C1\CCc2ccccc2C1=O	0	0	0	0	0	0
O=c1c2c(-c3cccs3)csc2ncn1-c1ccccc1	0	0	0	-	0	-
COc1ccc(C2C(C(C)=O)=C(O)C(=O)N2c2nccs2)cc1OC (centres undefined)	0	0	0	0	0	0
C=CCn1c(SCC(=O)NCc2ccc3c(c2)OCO3)nc2scc(-c3ccccc3)c2c1=O	0	0	1974	-	0	-
CC(C)C(C)NC(=O)CSc1nc2scc(-c3ccco3)c2c(=O)n1-c1ccccc1 (centres undefined)	0	0	0	-	0	-
Cc1cc(C)cc(N2C(=O)CSC2c2cccs2)c1 (centres undefined)	0	0	1989	0	0	0
Cc1ccc(S(=O)(=O)N2CCC(C(=O)NCCc3ccccn3)CC2)cc1	0	0	0	0	0	0
C=CCn1c(Cc2cccs2)nnc1SCC(=O)c1ccc(F)cc1	0	0	0	-	21	-
Cn1ccnc1C1CCCCN1Cc1nc(-c2ccc3c(c2)OCO3)no1 (centres undefined)	0	0	0	3563	38	0
CCOc1ccccc1-c1nc(-c2ccc(NC(=O)Cc3ccccc3OC)cc2)no1	0	0	2140	-	0	-
S=C(Nc1ccc(Cl)c(Cl)c1)NC1CCCCC1	0	0	0	-	0	-
CCc1ccc(-n2c(SCC(=O)Nc3cccc(S(=O)(=O)NC4=NCCCCC4)c3)nc3ccccc3c2=O)cc1	0	0	0	0	0	0
O=C(CCN1C(=O)c2ccccc2C1=O)Nc1ccc(-c2nc3ccccc3o2)cc1	0	0	0	-	19	-
CCOC(=O)/C(C#N)=C/c1cc2ccccc2nc1N1CCCCC1	0	0	2031	0	0	2129
Cc1ccc(S(=O)(=O)NCCn2c(C)cc3ccccc32)cc1	0	0	2803	-	0	-
N#Cc1c(N)sc(=S)c2c1CCCC2	0	0	2023	-	0	-
CCOC(=O)c1cnc2c(cnn2C)c1NCCCn1ccnc1	0	0	0	0	0	0
Cc1nc(SCC(=O)O)c(C#N)c(C)c1CC(=O)c1ccccc1	0	0	0	0	0	0
CCOC(=O)Cn1c(=NC(=O)c2cc(-c3cccs3)nc3ccccc23)sc2cc(S(N)(=O)=O)ccc21	0	0	0	0	0	2342
NC(=O)C1(N2CCCCC2)CCN(C(=S)Nc2ccc(F)c(Cl)c2)CC1	0	0	0	0	0	0
SMILES	PPARg SRC-3 ag	PPARg SRC2 recr	TR-FRET SRC-2 ct	SRC1 TRFRET art	PPARg SRC-1 ag	SRC3 TRFRET art
Cc1nn(C)cc1CN(C)S(=O)(=O)c1cccc([N+](=O)[O-])c1	0	0	0	0	0	0
Cc1ccc2nc(-c3ccc(NC(=S)NCCC(C)C)cc3)sc2c1	0	41.3	0	-	0	-
Cc1cc(C)c(C(=O)CSc2nnc(-c3ccccc3Br)o2)cc1C	0	0	0	-	27	-
Cc1cc2ccccc2n1CCNC(=O)c1ccc(S(=O)(=O)N2CCOCC2)cc1	0	0	0	2656	0	2905
O=C(N/N=C/c1cn(-c2ccccc2)nc1-c1cccnc1)c1cccnc1	0	0	0	2335	0	0
Cn1nc(C(=O)OCC(=O)NC2CCS(=O)(=O)C2)c2ccccc2c1=O (centres undefined)	0	0	0	0	0	0

Compound activity from PubChem.
